Tests used:
Assay in all cases: log2 ratio of Biotin-Ahx-Ub-VS probe labelling (fragment/DMSO); higher = less target engagement (more negative = stronger competition), active = hit call of the paper (q ≤ 0.05, log2 ratio ≤ -1)
Conditions in all cases: compound concentration: 200 uM; treatment time: 3 h
USP34 = USP34 (UniProt Q70CQ2)
Outline: (§1)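 Triplicate samples of HEK293T lysate, 495 µg each, received fragment at 200 µM or vehicle for 3 h, followed by Biotin-Ahx-Ub-VS (0.5 µM final) for 1 h. After NeutrAvidin enrichment of labelled DUBs and LysC/trypsin digestion, peptides were run by diaPASEF LC-MS/MS. The values are average log2 fragment/vehicle ratios from global-median-normalised Spectronaut label-free quantities, tested by unpaired t-test on proteins having ≥2 unique peptides.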

USP36 = target: T1, USP36 (UniProt Q9P275)
T1 sequence (whole entry): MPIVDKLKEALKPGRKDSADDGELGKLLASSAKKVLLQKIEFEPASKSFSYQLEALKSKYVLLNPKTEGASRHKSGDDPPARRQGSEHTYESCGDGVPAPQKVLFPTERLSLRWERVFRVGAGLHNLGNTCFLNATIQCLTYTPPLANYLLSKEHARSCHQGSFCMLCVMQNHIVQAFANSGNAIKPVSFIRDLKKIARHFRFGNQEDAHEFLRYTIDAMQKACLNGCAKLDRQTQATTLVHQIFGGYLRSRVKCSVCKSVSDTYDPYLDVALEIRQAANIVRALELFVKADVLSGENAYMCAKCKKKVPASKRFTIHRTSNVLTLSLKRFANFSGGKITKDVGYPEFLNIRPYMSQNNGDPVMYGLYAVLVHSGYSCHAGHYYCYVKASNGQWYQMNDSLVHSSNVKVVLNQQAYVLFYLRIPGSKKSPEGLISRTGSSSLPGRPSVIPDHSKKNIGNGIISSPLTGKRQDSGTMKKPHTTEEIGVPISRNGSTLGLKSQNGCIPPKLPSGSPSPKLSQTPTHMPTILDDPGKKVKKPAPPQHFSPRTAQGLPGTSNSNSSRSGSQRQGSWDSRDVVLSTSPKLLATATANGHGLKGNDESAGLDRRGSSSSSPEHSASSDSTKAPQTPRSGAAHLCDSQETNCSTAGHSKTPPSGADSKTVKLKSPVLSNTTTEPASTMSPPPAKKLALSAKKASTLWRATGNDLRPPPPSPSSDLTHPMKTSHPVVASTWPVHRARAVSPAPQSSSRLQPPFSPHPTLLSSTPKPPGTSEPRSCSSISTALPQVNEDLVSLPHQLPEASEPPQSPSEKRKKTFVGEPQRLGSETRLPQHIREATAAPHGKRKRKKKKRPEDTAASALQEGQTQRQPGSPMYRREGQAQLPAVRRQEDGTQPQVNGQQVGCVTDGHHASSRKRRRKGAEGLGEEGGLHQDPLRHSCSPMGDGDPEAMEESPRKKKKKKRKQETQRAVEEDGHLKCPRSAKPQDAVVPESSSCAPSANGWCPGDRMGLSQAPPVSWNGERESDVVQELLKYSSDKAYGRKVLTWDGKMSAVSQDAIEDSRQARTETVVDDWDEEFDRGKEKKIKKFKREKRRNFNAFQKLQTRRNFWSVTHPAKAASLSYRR
Outline: as §1

USP38 = target: T2, USP38 (UniProt Q8NB14)
T2 sequence (whole entry): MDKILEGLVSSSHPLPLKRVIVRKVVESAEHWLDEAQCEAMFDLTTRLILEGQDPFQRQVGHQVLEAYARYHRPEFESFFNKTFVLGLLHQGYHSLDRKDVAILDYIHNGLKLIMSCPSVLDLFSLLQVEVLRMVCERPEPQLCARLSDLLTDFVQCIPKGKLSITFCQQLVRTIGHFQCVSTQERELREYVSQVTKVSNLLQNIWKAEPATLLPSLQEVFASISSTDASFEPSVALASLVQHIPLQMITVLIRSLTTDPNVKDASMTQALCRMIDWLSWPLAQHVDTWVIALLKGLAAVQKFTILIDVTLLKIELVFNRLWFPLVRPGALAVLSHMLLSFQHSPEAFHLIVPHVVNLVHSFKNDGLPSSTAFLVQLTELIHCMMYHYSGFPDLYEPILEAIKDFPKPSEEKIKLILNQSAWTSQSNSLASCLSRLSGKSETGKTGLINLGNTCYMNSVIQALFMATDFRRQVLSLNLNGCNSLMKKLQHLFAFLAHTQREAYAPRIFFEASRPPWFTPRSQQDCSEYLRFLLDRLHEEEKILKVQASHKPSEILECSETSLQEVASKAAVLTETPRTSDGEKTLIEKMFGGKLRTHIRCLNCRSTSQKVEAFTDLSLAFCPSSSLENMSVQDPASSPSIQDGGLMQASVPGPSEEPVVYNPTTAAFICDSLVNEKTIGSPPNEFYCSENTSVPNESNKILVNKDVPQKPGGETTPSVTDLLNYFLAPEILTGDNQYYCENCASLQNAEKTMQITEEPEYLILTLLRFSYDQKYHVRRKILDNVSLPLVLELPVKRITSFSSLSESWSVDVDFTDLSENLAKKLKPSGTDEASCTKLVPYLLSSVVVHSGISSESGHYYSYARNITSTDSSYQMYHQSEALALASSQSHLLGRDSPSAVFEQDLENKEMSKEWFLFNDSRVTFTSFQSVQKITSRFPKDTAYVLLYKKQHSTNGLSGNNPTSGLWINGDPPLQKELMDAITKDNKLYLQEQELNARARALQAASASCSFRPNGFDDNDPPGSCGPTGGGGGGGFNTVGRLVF
Outline: as §1

USP39 = target: T3, USP39 (UniProt Q53GS9)
T3 sequence (whole entry): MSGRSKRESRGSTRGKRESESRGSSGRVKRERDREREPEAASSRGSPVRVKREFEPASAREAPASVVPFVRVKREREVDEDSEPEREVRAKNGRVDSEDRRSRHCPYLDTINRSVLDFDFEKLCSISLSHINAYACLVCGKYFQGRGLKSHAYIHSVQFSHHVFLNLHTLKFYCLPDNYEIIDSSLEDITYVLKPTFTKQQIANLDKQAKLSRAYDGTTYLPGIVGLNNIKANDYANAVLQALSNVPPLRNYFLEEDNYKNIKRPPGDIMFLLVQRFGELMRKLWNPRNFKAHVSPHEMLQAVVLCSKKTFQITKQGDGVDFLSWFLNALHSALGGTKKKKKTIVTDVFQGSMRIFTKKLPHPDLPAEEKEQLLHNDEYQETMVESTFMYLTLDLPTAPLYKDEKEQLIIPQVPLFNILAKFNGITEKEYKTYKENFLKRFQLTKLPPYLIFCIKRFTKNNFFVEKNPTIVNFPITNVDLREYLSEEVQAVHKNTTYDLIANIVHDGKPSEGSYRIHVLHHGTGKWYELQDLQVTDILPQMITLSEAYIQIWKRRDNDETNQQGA
Outline: as §1

USP4 = target: T4, USP4 (UniProt Q13107)
T4 sequence (whole entry): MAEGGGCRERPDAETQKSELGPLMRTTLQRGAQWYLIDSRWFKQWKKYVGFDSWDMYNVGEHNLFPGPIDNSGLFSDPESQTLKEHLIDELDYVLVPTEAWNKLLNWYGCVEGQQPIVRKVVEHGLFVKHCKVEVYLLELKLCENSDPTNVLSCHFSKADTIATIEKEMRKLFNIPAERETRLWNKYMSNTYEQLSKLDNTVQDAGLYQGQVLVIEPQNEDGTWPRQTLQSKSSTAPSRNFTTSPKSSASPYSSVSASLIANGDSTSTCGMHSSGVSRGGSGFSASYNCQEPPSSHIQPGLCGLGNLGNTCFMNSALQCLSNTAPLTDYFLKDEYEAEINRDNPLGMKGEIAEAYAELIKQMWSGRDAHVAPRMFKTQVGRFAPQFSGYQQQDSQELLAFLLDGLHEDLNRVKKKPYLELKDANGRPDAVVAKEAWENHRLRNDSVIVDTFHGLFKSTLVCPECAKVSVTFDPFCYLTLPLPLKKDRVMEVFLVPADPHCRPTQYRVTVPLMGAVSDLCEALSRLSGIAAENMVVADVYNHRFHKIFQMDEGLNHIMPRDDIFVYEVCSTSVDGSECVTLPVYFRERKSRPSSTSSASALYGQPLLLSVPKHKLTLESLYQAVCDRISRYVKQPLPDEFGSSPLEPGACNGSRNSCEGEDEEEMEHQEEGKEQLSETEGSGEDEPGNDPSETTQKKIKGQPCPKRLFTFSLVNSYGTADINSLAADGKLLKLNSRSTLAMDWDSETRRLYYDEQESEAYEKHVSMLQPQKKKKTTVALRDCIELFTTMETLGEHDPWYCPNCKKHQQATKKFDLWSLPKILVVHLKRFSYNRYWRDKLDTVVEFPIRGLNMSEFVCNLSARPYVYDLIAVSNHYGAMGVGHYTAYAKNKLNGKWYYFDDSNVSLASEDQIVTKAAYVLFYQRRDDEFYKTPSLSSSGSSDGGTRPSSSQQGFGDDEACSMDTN
Outline: as §1

Measured: log2 ratio of Biotin-Ahx-Ub-VS probe labelling

USP34, sequence (Q70CQ2 whole entry, the tested form may be a part): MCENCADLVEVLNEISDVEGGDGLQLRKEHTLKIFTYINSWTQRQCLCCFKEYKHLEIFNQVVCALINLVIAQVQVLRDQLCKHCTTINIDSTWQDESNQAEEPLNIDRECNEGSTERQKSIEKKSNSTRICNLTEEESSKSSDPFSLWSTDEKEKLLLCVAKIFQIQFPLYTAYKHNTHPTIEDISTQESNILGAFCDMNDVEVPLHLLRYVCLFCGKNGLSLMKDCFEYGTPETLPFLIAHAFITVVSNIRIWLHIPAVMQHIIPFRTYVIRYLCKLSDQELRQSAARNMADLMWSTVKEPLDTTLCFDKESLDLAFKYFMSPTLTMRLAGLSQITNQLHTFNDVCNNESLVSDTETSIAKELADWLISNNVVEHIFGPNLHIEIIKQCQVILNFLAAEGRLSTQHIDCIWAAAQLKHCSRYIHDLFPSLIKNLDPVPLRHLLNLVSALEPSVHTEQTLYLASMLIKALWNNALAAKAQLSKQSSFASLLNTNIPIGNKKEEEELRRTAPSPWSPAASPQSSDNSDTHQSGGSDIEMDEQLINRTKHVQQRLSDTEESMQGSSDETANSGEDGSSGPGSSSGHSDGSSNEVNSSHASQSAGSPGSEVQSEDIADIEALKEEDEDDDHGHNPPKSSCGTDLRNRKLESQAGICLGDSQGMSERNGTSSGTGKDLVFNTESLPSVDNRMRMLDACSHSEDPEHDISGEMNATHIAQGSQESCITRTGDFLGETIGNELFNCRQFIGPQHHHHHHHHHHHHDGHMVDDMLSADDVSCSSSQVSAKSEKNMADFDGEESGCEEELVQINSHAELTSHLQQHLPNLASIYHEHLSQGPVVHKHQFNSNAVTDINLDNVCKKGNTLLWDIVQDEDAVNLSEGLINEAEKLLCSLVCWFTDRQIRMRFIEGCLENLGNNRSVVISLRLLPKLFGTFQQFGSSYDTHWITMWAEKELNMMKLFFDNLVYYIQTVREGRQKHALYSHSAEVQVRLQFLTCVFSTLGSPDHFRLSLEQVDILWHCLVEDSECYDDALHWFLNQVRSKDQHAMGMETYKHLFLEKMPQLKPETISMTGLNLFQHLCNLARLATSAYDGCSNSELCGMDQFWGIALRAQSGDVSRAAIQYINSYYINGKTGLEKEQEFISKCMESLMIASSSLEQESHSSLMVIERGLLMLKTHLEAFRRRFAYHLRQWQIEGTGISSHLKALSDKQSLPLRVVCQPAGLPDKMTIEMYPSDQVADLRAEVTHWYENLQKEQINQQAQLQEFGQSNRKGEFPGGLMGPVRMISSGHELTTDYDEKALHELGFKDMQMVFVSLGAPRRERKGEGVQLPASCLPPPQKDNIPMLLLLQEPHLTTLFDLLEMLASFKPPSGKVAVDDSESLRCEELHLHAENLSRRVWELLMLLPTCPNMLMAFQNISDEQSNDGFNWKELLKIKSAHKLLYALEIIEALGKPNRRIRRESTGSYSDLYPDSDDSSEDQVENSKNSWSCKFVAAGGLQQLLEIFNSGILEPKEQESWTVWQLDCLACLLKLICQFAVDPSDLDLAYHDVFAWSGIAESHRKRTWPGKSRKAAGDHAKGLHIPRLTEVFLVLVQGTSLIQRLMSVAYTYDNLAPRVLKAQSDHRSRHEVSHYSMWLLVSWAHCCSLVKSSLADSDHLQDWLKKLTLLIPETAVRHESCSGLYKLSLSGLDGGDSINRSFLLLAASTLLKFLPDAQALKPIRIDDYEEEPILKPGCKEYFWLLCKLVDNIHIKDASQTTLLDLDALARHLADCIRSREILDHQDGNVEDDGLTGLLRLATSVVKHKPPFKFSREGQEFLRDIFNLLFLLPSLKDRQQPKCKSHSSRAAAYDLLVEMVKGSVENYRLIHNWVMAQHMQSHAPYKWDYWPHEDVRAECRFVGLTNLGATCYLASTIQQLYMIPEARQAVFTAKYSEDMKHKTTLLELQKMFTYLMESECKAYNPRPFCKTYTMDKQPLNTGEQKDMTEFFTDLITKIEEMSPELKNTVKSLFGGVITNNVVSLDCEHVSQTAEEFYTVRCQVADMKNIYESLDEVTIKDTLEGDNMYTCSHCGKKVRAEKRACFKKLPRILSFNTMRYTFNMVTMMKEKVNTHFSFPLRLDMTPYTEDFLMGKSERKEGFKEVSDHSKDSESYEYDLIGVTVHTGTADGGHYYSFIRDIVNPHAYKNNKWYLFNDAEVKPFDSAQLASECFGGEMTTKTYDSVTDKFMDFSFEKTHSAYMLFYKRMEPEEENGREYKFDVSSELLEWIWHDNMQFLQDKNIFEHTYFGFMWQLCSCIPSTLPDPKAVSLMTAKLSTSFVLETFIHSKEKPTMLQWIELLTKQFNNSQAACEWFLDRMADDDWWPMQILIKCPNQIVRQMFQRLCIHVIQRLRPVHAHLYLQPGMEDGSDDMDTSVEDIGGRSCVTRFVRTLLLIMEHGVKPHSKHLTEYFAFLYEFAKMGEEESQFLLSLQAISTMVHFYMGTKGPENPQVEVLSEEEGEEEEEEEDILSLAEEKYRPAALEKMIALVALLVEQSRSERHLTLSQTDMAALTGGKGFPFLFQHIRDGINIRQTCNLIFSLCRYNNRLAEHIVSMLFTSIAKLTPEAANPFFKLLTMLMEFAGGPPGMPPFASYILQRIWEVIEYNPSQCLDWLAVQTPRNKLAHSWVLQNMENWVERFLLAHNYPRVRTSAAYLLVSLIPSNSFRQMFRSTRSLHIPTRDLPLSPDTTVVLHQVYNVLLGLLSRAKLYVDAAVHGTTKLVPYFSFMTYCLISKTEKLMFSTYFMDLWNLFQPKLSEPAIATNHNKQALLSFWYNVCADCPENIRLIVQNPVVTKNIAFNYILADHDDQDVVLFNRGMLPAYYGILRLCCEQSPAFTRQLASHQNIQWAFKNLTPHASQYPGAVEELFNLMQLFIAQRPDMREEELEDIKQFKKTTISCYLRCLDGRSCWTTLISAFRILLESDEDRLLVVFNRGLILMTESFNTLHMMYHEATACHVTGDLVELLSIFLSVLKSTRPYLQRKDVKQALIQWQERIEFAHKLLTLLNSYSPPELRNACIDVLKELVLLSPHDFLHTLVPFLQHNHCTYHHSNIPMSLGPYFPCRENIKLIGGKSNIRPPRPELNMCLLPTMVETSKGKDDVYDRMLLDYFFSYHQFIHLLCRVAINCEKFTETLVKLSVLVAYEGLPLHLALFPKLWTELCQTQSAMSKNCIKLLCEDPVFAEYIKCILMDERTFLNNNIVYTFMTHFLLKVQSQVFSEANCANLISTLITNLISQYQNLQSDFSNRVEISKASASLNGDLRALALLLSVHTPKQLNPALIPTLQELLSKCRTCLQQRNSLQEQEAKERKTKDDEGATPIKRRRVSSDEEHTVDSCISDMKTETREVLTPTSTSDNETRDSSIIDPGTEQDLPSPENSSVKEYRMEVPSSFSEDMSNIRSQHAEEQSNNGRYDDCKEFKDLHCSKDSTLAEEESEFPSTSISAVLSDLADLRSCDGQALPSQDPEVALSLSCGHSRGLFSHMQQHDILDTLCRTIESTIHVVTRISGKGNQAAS

Cc1nc(CN2CCCN(C(=O)CCl)CC2)no1.Cl
inactive: USP34 0.0178 | USP36 -0.0476 | USP38 0.0657 | USP39 -0.161 | USP4 0.31

Source: the supplement of paper PMC11732987, “Enantioselective OTUD7B fragment discovery through chemoproteomics screening and high-throughput optimisation” (Communications Chemistry, 2025)
